Measurements: PubChem BioAssay (NCATS)
Results filed as inconclusive are left out. Calls of active or inactive are those of the source. The call rests on the fitted dose curve; in most records, active means well fitted curve in the direction sought with a large enough effect; inconclusive means small, poorly fitted or top-dose-only effect, or another doubt; inactive means no such curve, though single readings can be large; an effect the other way counts as inactive or inconclusive. Where a SMILES comes first, the peptide text is derived from it. Bridges are numbered along the chain shown (N, C = ends). [ ]: non-standard residue; d: D form. hArg = N=C(N)NCCCC[C@H](N)C(=O)O; Mpa = O=C(O)CCS

Assays:
[1] = P-glycoprotein substrates identified in KB-8-5-11 adenocarcinoma cell line, qHTS therapeutic library screen (AID 1346987); conditions: outcome: dose series up to 44.5 µM; further: series mostly up to about 44 µM; on the % scale 0 is the no-effect control and ±100 the full control effect; nearly all actives have a fitted effect of over 65% in size
Procedure, shortened: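 Steps: plate 500 KB-8-5-11 cells/well in DMEM + 10% FCS (colchicine removed); pin compounds in dose-response; incubate 72 h, 37 degree C, 5% CO2; add CellTiter-Glo, 5 min; read luminescence.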

[2] = NS1 protein of Zika virus - qHTS assay to identify small molecule inhibitors in human HEK 293 cells (AID 1347053);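 further: series mostly up to about 46 µM; plate controls were infected untreated cells for no effect and uninfected cells for full effect; nearly all actives have a fitted effect of over 55% in size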
Procedure, shortened: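 HEK 293 cells pretreated with compound for 1 h, then infected with ZIKV MR766 (MOI 0.5) for 24 h at 37 C. NS1 detected by TR-FRET with two anti-NS1 antibodies; normalized to uninfected (0%) and infected (100%) wells.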

[3] = qHTS of pediatric cancer cell lines to identify multiple opportunities for drug repurposing: Primary screen for TC32 cells (AID 1347089); further: on the % scale 0 is the no-effect control and ±100 the full control effect; nearly all actives have a fitted effect of over 60% in size
Procedure, shortened: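 In the primary qHTS, MIPE compounds were tested at 11 concentrations (0.78 nM to 46 µM) and NPC compounds at 8 (0.59 nM to 46 µM) on TC32 cells for 48 h. CellTiter-Glo luminescence gave viability.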

[4] = qHTS of pediatric cancer cell lines to identify multiple opportunities for drug repurposing: Primary screen for DAOY cells (AID 1347090);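 further: series mostly up to about 46 µM; plate controls were DMSO for no effect and bortezomib for full effect; nearly all actives have a fitted effect of over 55% in size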
Procedure, shortened: (§1)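 Cell viability, CellTiter-Glo luminescence; 500-1,000 cells/well, 8- or 11-point titration, 48 h compound exposure at 37 degrees C, 5% CO2. Controls: DMSO neutral, bortezomib 2.3 µM final as positive.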

[5] = qHTS of pediatric cancer cell lines to identify multiple opportunities for drug repurposing: Primary screen for SJ-GBM2 cells (AID 1347091);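 further: plate controls were DMSO neutral control for no effect and bortezomib for full effect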
Procedure, shortened: as §1

[6] = qHTS of pediatric cancer cell lines to identify multiple opportunities for drug repurposing: Primary screen for SK-N-MC cells (AID 1347093);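 further: series mostly up to about 46 µM; plate controls were DMSO neutral control for no effect and bortezomib for full effect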
Procedure, shortened: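 Metabolically active cells were quantified by ATP-dependent luminescence (CellTiter-Glo, 15 min at room temperature) following 48 h treatment. Cells had been plated at 500-1,000 per well and settled for 5 h beforehand.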

[7] = qHTS of pediatric cancer cell lines to identify multiple opportunities for drug repurposing: Primary screen for BT-37 cells (AID 1347094);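 further: series mostly up to about 57 µM; plate controls were DMSO for no effect and bortezomib for full effect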
Procedure, shortened: (§2)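 Plated cells (500-1,000 per well, growth media) were allowed to settle for 5 hours, treated with compound dilutions for 48 hours, then lysed with CellTiter-Glo for 15 min at room temperature before luminescence reading.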

[8] = qHTS of pediatric cancer cell lines to identify multiple opportunities for drug repurposing: Primary screen for NB-EBc1 cells (AID 1347095);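 further: plate controls were DMSO neutral control for no effect and bortezomib for full effect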
Procedure, shortened: as §2

[9] = qHTS of pediatric cancer cell lines to identify multiple opportunities for drug repurposing: Primary screen for A673 cells (AID 1347092); further: on the % scale 0 is the no-effect control and ±100 the full control effect; nearly all actives have a fitted effect of over 45% in size
Procedure, shortened: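 48 h compound exposure, A673, 500-1,000 cells/well, 37 degrees C/5% CO2. MIPE: 11-point, 0.78 nM-46 µM; NPC: 8-point, 0.59 nM-46 µM (final). Readout CellTiter-Glo luminescence after 15 min RT.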

C[C@@H]1CCC[C@H](C)N1
inactive: outcome [1] | outcome [2] | outcome [3] | outcome [4] | outcome [5] | Potency [6] | outcome [7] | outcome [8]

CC(C)CCOC(=O)c1ccc(N(C)C)cc1
inactive: outcome [1] | outcome [2] | outcome [3] | outcome [5] | outcome [9] | Potency [6] | outcome [7] | outcome [8]

NC(=O)N[C@@H](CCC(=O)O)C(=O)O
inactive: outcome [1] | outcome [2] | outcome [3] | outcome [4] | outcome [5] | Potency [6] | outcome [7] | outcome [8]

COC(=O)c1ccc(O)cc1
inactive: outcome [1] | outcome [2] | outcome [3] | outcome [4] | outcome [5] | Potency [6] | outcome [7] | outcome [8]

C[C@@H](N)C(=O)O
inactive: outcome [1] | outcome [2] | outcome [3] | outcome [4] | outcome [5] | Potency [6] | outcome [7] | outcome [8]

CCCCCCCCCCCCCCCCN
inactive: outcome [1] | outcome [2] | outcome [3] | outcome [4] | outcome [5] | Potency [6] | outcome [7] | outcome [8]

Cc1ncc(CO)c(CN)c1O
inactive: outcome [1] | outcome [2] | outcome [3] | outcome [4] | outcome [5] | Potency [6] | outcome [7] | outcome [8]

OC[C@@H](O)[C@@H](O)[C@H](O)[C@H](O)CO
inactive: outcome [1] | outcome [2] | outcome [3] | outcome [4] | outcome [5] | outcome [9] | outcome [7] | outcome [8]

Cn1c(=O)c2c(ncn2CCO)n(C)c1=O
inactive: outcome [1] | outcome [2] | outcome [3] | outcome [4] | outcome [5] | outcome [9] | outcome [7] | outcome [8]

O[C@@H]1CO[C@H]2[C@@H]1OC[C@@H]2O
inactive: outcome [1] | outcome [2] | outcome [3] | outcome [4] | outcome [5] | Potency [6] | outcome [7] | outcome [8]

NC(=O)[C@@H]1CSSCCC(=O)N[C@@H](CCCCN=C(N)N)C(=O)NCC(=O)N[C@@H](CC(=O)O)C(=O)N[C@@H](Cc2c[nH]c3ccccc23)C(=O)N2CCC[C@H]2C(=O)N1 ([Mpa][hArg]GDWPC-NH2; disulfide 1-7)
inactive: outcome [1] | outcome [2] | outcome [3] | outcome [4] | outcome [5] | Potency [6] | outcome [7] | outcome [8]

CC(=O)N1C[C@H](O)C[C@H]1C(=O)O
inactive: outcome [1] | outcome [2] | outcome [3] | outcome [4] | outcome [5] | Potency [6] | outcome [7] | outcome [8]

Cc1c(Cn2ccnc2)c2ccccc2n1CCC(=O)O
inactive: outcome [1] | outcome [2] | outcome [3] | outcome [4] | outcome [5] | Potency [6] | outcome [7] | outcome [8]

C/C(=C(\CCO)SS/C(CCO)=C(\C)N(C=O)Cc1cnc(C)nc1N)N(C=O)Cc1cnc(C)nc1N
inactive: outcome [1] | outcome [2] | outcome [3] | outcome [4] | outcome [5] | Potency [6] | outcome [7] | outcome [8]

NC(=O)c1ccc([N+](=O)[O-])cc1Cl
inactive: outcome [1] | outcome [2] | outcome [3] | outcome [4] | outcome [5] | outcome [9] | outcome [7] | outcome [8]

O=C(O)c1cc(=O)c2ccccc2o1
inactive: outcome [1] | outcome [2] | outcome [3] | outcome [4] | outcome [5] | Potency [6] | outcome [7] | outcome [8]

COc1ccccc1OCC(O)CO (stereo unspecified)
inactive: outcome [1] | outcome [2] | outcome [3] | outcome [4] | outcome [5] | Potency [6] | outcome [7] | outcome [8]

COc1ccc(NS(=O)(=O)c2ccc(N)cc2)nn1
inactive: outcome [1] | outcome [2] | outcome [3] | outcome [4] | outcome [5] | outcome [9] | outcome [7] | outcome [8]

CC(=O)SC[C@@H](Cc1ccccc1)C(=O)NCC(=O)OCc1ccccc1
inactive: outcome [1] | outcome [2] | outcome [3] | outcome [4] | outcome [5] | outcome [9] | outcome [7] | outcome [8]

O=C(NCN1CCOCC1)c1cnccn1
inactive: outcome [1] | outcome [2] | outcome [3] | outcome [4] | outcome [5] | Potency [6] | outcome [7] | outcome [8]

NCC1CCC(C(=O)Oc2ccc(CCC(=O)O)cc2)CC1 (stereo unspecified)
inactive: outcome [1] | outcome [2] | outcome [3] | outcome [4] | Potency [6] | outcome [7]

CC(C)=CCC[C@@](C)(O)[C@H]1CC=C(C)CC1
inactive: outcome [1] | outcome [2] | outcome [3] | outcome [4] | outcome [5] | Potency [6] | outcome [7] | outcome [8]

NC(N)=NCCN1CCCCCCC1
inactive: outcome [1] | activity change, negative = inhibition [2] -1.99% [at 0.593 µM] | activity change, negative = cytotoxic [3] 19.1% [at 0.594 µM] | activity change, negative = cytotoxic [4] 7.11% [at 0.597 µM] | activity change, negative = cytotoxic [5] 15.5% [at 0.597 µM] | activity change, negative = cytotoxic [6] -13.5% [at 0.597 µM] | activity change, negative = cytotoxic [7] 4.17% [at 0.745 µM] | activity change, negative = cytotoxic [8] 19.5% [at 0.597 µM]

CNc1c2c(nn1C)CCCC2
inactive: outcome [1] | outcome [2] | outcome [3] | outcome [4] | outcome [5] | Potency [6] | outcome [7] | outcome [8]

O=c1[nH]c(=O)n([C@H]2C[C@H](O)[C@@H](CO)O2)cc1I
inactive: outcome [1] | outcome [2] | outcome [3] | outcome [4] | outcome [5] | Potency [6] | outcome [7] | outcome [8]

CN1CC(=O)NC1=N
inactive: outcome [1] | outcome [2] | outcome [3] | outcome [4] | outcome [5] | Potency [6] | outcome [7] | outcome [8]
